Screening data: PubChem, National Center for Advancing Translational Sciences (NCATS)
An excerpt weighted towards active compounds, which were near 3.6% of everything screened.
JMJD2E inh = inhibitors of human JMJD2E histone demethylase | B2RXH2 | Potency, µM (highest dose often 57.1 µM), without a hit: at the highest dose activity change, negative = inhibition, hits mostly inhibitors | hit rate 1.6% among 230,000 | JMJD2E catalytic domain, FDH-coupled NADH fluorescence (FDH is formaldehyde dehydrogenase);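 also: 0% = wells with enzyme and -100% = buffer wells without enzyme; nearly all actives have a fitted effect of over 50% in size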
Target sequence (B2RXH2 1-337 limits assumed): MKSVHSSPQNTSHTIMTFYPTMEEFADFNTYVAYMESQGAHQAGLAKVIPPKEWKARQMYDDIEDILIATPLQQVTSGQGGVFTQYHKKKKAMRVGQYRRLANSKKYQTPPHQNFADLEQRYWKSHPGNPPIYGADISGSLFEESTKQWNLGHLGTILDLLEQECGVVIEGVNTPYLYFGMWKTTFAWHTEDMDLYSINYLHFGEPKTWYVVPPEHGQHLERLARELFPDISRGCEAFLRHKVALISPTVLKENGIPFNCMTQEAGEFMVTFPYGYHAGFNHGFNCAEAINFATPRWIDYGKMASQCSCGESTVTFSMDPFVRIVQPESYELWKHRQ
NPSR antag = antagonists of human neuropeptide S receptor cAMP signaling. Q6W5P4. CHO-NPSR cells, cAMP TR-FRET, antagonist mode. Potency, µM (titrated, usually from 38.3 µM), for inactives: at the highest dose activity change, negative = inhibition, actives largely listed as inhibitors. hit rate 1% among 220,000; also: % is scaled to controls: 0 for no effect and ±100 for the full control effect; nearly all actives have a fitted effect of over 50% in size
Target sequence (Q6W5P4 whole entry, looked up): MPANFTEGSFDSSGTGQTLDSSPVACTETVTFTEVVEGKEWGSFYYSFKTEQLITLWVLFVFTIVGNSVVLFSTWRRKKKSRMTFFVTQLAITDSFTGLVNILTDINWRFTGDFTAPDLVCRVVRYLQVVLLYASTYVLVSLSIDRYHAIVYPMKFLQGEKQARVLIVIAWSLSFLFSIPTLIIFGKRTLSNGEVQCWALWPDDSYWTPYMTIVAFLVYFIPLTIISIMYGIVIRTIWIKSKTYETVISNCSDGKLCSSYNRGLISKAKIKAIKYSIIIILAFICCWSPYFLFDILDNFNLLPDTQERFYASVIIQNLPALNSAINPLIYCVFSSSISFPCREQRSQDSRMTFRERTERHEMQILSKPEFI
Epigenetic derep = epigenetic control regulation, reporter derepression; murine LDR cells, GFP reporter derepression, 30 h; Potency, µM (top dose mostly 53.9 µM), for inactives: top-dose GFP activation, actives largely listed as activators; hit rate 0.2% among 280,000; also: % of control where 0% means no effect; nearly all actives have a fitted effect of over 60% in size
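In this reporter-derepression format, murine cells bearing a silenced integrated CMV-GFP locus incubate with test compound (30 h, 37 C), then are washed and imaged; fluorescent objects of 20–120 um count as induced cells.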
KAT2A inh = GCN5L2 (KAT2A) acetyltransferase inhibition | Q92830 | GCN5L2 HAT assay, ThioGlo1 CoA-SH fluorescence | Potency, µM (highest dose often 58.9 µM), for the others: top-dose activity change, negative = inhibition, actives largely listed as inhibitors | AID 504327 | hit rate 0.21% among 390,000; also: % is scaled to controls: 0 for no effect and ±100 for the full control effect
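Preincubate 20nM GCN5L2 with compound 15 min, RT → add 50uM ThioGlo1 + 75uM H3(1-25) + 70uM acetyl-CoA → read fluorescence 0 and 20 min. Primary qHTS; fluorescent artifacts likely.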
IMPase Li cell = membrane-permeable IMPase blocker, potentiated with lithium. CHO-M1 cells, IP1 TR-FRET (IP-One), carbachol + lithium. Potency, µM (titrated, usually from 59.4 µM), inactives show top-dose activity, negative = IMPase inhibition, most hits filed as inhibitors. hit rate 0.35% among 210,000. AID 1457;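 also: IP1 builds up when IMPase is blocked and the TR-FRET signal falls; plate controls were basal vehicle for no effect and high inhibitor control for full effect; nearly all actives have a fitted effect of over 50% in size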
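CHO cells stably expressing M1 receptor (2000/well) were cultured 16–30 h, then exposed to compounds with a small lithium addition for 30 min at 37C. IP1 was measured by TR-FRET competition; AC50 from Hill fits.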
Sfp inh = blocks B. subtilis Sfp PPTase activity. Potency, µM, inactives show largest response in the series, negative = inhibition, hits mostly inhibitors. Q9F4F7. Biochemical Sfp PPTase activity, qHTS. hit rate 3.5% among 310,000;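 also: the enzyme is Sfp with the accession as filed and its product quenches rhodamine fluorescence; 0% = enzyme reaction without inhibitor and -100% = no enzyme wells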
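Buffer: 50 mM Hepes-Na pH 7.6, 10 mM MgCl2, 0.01% Nonidet P-40, 0.01% BSA. Enzyme 15 nM, pre-exposed to compound 15 min; substrates then added and fluorescence change tracked over 30 min.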
* hit, by the source's call; ? = inconclusive; nt = no result shown; [ ] = remark or other dose. Unless noted, calls follow the shape of the dose curve; as a rule, active = well fitted curve in the direction sought with a large enough effect; inconclusive = small, poorly fitted or top-dose-only effect, or another doubt; inactive = no such curve, though single readings can be large; an effect the other way counts as inactive or inconclusive. Potency is read from the fitted curve at half-maximal effect.

SMILES	JMJD2E inh	NPSR antag	Epigenetic derep	KAT2A inh	IMPase Li cell	Sfp inh
CCOC(=O)c1c(-c2cccs2)csc1NC(=O)CN1CCOCC1	?	-22.5%[46.1 µM]	0.0%	-11.4%	34.1%[38.3 µM]	-21.1%
Cc1ccc(/C=C2\SC(=S)N(c3cccnc3)C2=O)cc1	6.1%	-18.5%	6.0%	-4.2%	8.3%	-22.0%
CCOC(=O)C1CCCN(Cc2cc(Br)ccc2OC)C1 (stereo unspecified)	?	-7.5%[46.1 µM]	0.0%	-8.3%	24.9%[38.3 µM]	?
CCCCC/C=C\C\C=C/C=C/C=C/[C@@H](SC[C@H](NC(=O)CC[C@H](N)C(=O)O)C(=O)NCC(=O)O)[C@@H](O)CCCC(=O)O	nt	nt	0.8%	-1.5%	-8.8%	7.4%
CCC(=O)O[C@]1(C(=O)CCl)[C@@H](C)C[C@H]2[C@@H]3CCC4=CC(=O)C=C[C@]4(C)[C@@]3(F)[C@@H](O)C[C@@]21C	-4.0%	2µM*	0.5%	-4.9%	3.9%	-6.6%
Cc1ccc(-c2nn3c(C)nnc3s2)cc1NC(=O)c1ccc(-c2ccc(Cl)cc2Cl)o1	?	-23.3%[46.1 µM]	6.1%	-2.0%	-11.5%[38.3 µM]	12.6µM*
NC1(C(=O)O)CC1	?	-13.1%[46.1 µM]	-2.5%	-1.8%	12.1%	56.2µM*
NC(=S)NS(=O)(=O)c1ccc(N)cc1	nt	nt	nt	-4.0%	nt	?
CNS(=O)(=O)c1ccccc1C(=N)c1ccccc1	nt	nt	nt	nt	-2.1%	nt
CCOC(=O)CCN1C(=O)[C@H]2[C@H]3[C@H](O)[C@H](O)C/C(=N/NC(=O)OCc4ccccc4)[C@@H]3CC[C@@H]2C1=O	nt	nt	0.0%[10.1 µM]	nt	nt	24.8%
Cc1ccc(-c2nnn(CC(=O)N(Cc3ccccc3F)C(C(=O)NC3CCCC3)c3ccncc3)n2)o1 (stereo unspecified)	-18.4%	-14.0%[46.1 µM]	-1.0%	-3.7%	-1.9%	28.2µM*
COCCOC(=O)C1=C(C)NC(SCC(=O)NC(C)(C)C)=C(C#N)C1c1ccco1 (stereo unspecified)	-24.8%	-7.4%[46.1 µM]	1.2%	-3.0%	-4.1%[38.3 µM]	3.6%
O=C(O)c1cc(=O)cc(C(=O)O)[nH]1	-8.3%	9.0%[46.1 µM]	0.0%	-4.6%	13.2%[38.3 µM]	39.8µM*
CCOc1ccc(C(=O)CSCCC(=O)O)cc1	-7.8%	-1.3%	-1.4%	-5.3%	8.1%	25.1µM*
COc1ccc(/C=C(\C#N)c2nc(-c3cc4c(ccc5ccccc54)oc3=O)cs2)cc1O	nt	nt	12.6µM*	-4.6%	nt	nt
COc1ccc2cc(S(=O)(=O)c3ccccc3F)c(=O)oc2c1	nt	nt	-1.1%	-5.0%	nt	nt
Cc1onc(-c2ccccc2)c1C(=O)NC(=S)NNC(=O)c1ccc(O)cc1O	11.2µM*	-6.5%	-1.9%	2.0%	9.7%	23.1%
O=c1c2c(-c3cccs3)csc2[nH]c(=S)n1-c1ccccc1	-1.4%	?	1.2%	18.8%	10µM*	4.5%
COc1ccc(C2c3[nH]c4ccccc4c3CCN2Cc2cccn2-c2ncccn2)cc1C (stereo unspecified)	-0.6%	?	2.4%	-25.0%	20.2%	56.2µM*
COCCCn1cnc2c(c1=O)c1nc3ccccc3nc1n2-c1ccc(C)cc1	4.0%	-12.2%[46.1 µM]	0.8%	-2.2%	-4.0%[38.3 µM]	9.2%
C=C(C)C(=O)c1cccs1	4.8%	nt	0.0%	nt	2.0%	-4.7%
N=c1oc2c3c4c(cc2cc1C(=O)Nc1ccccc1)CCCN4CCC3	-23.2%	-23.9%[46.1 µM]	0.282µM*	-0.8%	5.0%[38.3 µM]	-26.3%
Cc1sc(N)nc1-c1ccc(Oc2ccccc2)cc1	nt	nt	nt	?	nt	-0.4%
Cc1ccc(C2=NN(C(=O)CCCC(=O)O)C(c3ccco3)C2)cc1 (stereo unspecified)	-6.8%	18.9%	0.1%	0.1%	6.3%	44.7µM*
Nc1ccc(N=Nc2ccc(-c3ccc(O)cc3)cc2)c2ccc(S(=O)(=O)O)cc12	nt	nt	nt	nt	6.2%	nt
SMILES	JMJD2E inh	NPSR antag	Epigenetic derep	KAT2A inh	IMPase Li cell	Sfp inh
COC(=O)C1(Cc2ccccc2)C=C2C(=C(c3ccccc3)C(=O)C2C)CN1 (stereo unspecified)	-26.8%	nt	4.3%	nt	3.5%	?
O=C1c2ccccc2C(=O)N1Nc1ccccc1	-1.5%	-10.6%[46.1 µM]	-1.3%	-2.9%	0.2%[38.3 µM]	2.2%
Fc1ccc(-n2c(Cn3nnc4ccccc43)n[nH]c2=S)cc1	?	9.8%	-1.0%	-6.8%	-1.8%	-28.2%
CCc1ccc(S(=O)(=O)c2cnc(SCC(=O)Nc3ccc(OC)cc3OC)[nH]c2=O)cc1	nt	nt	-5.1%	-3.1%	nt	nt
CC(=O)OC[C@@]12C(=O)[C@@H](O)[C@@H](C)[C@]3(C[C@@H](c4ccoc4)O[C@@H]3OC(C)=O)[C@H]1CCC[C@]21CO1	3.3%	nt	0.0%	nt	11.9%	-14.6%
Cc1ccc(Nc2ncnc3c2nc2n3CCCC2)c(Br)c1	nt	nt	-0.4%	-6.8%	nt	nt
Cc1noc(C)c1-c1nc(NCc2cccs2)c2ccccc2n1	nt	nt	nt	22.4µM*	3.8%	70.8µM*
CC(C(Sc1ccccc1N)c1ccccc1)[N+](=O)[O-] (stereo unspecified)	11.2µM*	?	?	-18.9%	nt	3.98µM*
Cc1ccccc1-n1sc2cc(F)ccc2c1=O	11.2µM*	-32.4%	-1.3%	1.26µM*	10.9%	0.562µM*
CC/C=C\CC[C@H](OC(=O)c1ccc(Br)cc1)C1=CCCCC1=O	nt	nt	2.2%[10.1 µM]	nt	nt	18.1%
Cc1nnc(SCC2=C(C(=O)O)N3C(=O)C(NC(=O)c4cc(F)c(F)cc4Cl)C3SC2)s1 (stereo unspecified)	-9.0%	4.7%	-1.5%	-1.3%	-3.0%	50.1µM*
COC(=O)N1C2=C(c3ccccc3[C@@H]1CC(=O)Nc1ccc(Br)cc1)[C@@H]1C(=O)N(c3ccccc3)C(=O)[C@@H]1[C@H](C)C2	-1.1%[11.4 µM]	nt	nt	nt	34.0%	-17.2%
CCOC(=O)c1c(-c2ccccc2)csc1NC(=O)CCN1CCOCC1	-7.7%	-7.2%	-1.3%	-10.3%	-3.2%	50.1µM*
Cc1cc(=S)[nH]c(=S)[nH]1	-3.0%	-18.9%	2.1%	-6.3%	nt	44.7µM*
CN(C)S(=O)(=O)c1cccc(NC(=S)NCc2ccco2)c1	-4.6%	2.2%	-2.5%	-7.0%	-0.3%	?
Cc1ccc(-n2cc[nH]c2=S)cc1C	0.6%	13.0%	-1.1%	-3.4%	-5.3%	79.4µM*
COc1cc(CNCCSc2nnnn2C)cc(Br)c1OCc1ccc(F)cc1	-0.8%	?	1.0%	-9.6%	25.7%[38.3 µM]	14.1µM*
CCC(C)(C)NS(=O)(=O)c1cc(-c2cc(C)no2)ccc1C	nt	nt	3.8%	8.4%	nt	nt
COc1ccc(CNC(=O)Cc2cccs2)cc1OC	nt	nt	nt	-11.7%	nt	1.6%
Cc1nn(-c2ccccn2)c2c1C(=O)C(Br)CC2 (stereo unspecified)	-25.4%	19.9%	2.1%	-7.4%	5.4%	3.98µM*
Cc1ccccc1-c1cc(C(=O)Nc2sc(C(=O)OC(C)C)c(C)c2C#N)c2ccccc2n1	?	-18.1%[46.1 µM]	-1.9%	-0.3%	10.2%[38.3 µM]	39.8µM*
